An excerpt weighted towards active compounds, which were near 11% of everything screened.
CBFb RUNX1 block – qHTS Assay for Compounds Blocking the Interaction Between CBF-beta and RUNX1 for the Treatment of Acute Myeloid Leukemia | Runt-related transcription factor 1 (Homo sapiens) + Core-binding factor subunit beta … | AlphaScreen CBFb-His/RUNX1-biotin binding, biochemical | Potency, µM (highest dose often 59.8 µM), inactives show at the top dose activity, negative = inhibition, hits mostly inhibitors | 230,000 tested, under 10 active | AID 1477, 2009; also: % of control where 0% means no effect
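CBFb-His/RUNX1-biotin, 30 nM each, preincubated 20 min RT; compound 15 min RT; Ni + streptavidin beads 50 ng each, 90 min RT; AlphaScreen read.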
HttQ103 aggreg – qHTS Multiplex Assay to Identify Dual Action Probes in a Cell Model of Huntington: Aggregate Formation (GFP). PC12 HttQ103-GFP aggregates, Acumen cytometry, 40 h. Potency, µM (titrated, usually from 46.1 µM), for inactives: top-dose activity change, negative = inhibition, usual class: inhibitors. hit rate 1.1% among 220,000. AID 1688, 2009; also: potency is read from the fitted curve at half-maximal effect; % is scaled to controls: 0 for no effect and ±100 for the full control effect; nearly all actives have a fitted effect of over 60% in size
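Huntingtin Q103 exon 1–GFP aggregates in induced PC12 cells (100 nM tebufenozide) were quantified by cytometry from lysates, with compounds dosed in titration.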
ALDH1A1 inh – qHTS Assay for Inhibitors of Aldehyde Dehydrogenase 1 (ALDH1A1); Purified ALDH1A1, NADH fluorescence, propionaldehyde substrate; Potency, µM (highest dose often 75.3 µM), for inactives: at the highest dose activity, negative = inhibition, actives largely listed as inhibitors; hit rate 7.3% among 220,000; AID 1030, 2008; active = well fitted inhibition curve with a large enough effect, not every such curve was filed as active; inconclusive = small, poorly fitted or top-dose-only effect, or another doubt; inactive = no such curve, though single readings can be large or run the other way;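 also: potency is read from the fitted curve at half-maximal effect; plate controls were no enzyme wells and a reference inhibitor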
Target sequence (P00352 whole entry, looked up): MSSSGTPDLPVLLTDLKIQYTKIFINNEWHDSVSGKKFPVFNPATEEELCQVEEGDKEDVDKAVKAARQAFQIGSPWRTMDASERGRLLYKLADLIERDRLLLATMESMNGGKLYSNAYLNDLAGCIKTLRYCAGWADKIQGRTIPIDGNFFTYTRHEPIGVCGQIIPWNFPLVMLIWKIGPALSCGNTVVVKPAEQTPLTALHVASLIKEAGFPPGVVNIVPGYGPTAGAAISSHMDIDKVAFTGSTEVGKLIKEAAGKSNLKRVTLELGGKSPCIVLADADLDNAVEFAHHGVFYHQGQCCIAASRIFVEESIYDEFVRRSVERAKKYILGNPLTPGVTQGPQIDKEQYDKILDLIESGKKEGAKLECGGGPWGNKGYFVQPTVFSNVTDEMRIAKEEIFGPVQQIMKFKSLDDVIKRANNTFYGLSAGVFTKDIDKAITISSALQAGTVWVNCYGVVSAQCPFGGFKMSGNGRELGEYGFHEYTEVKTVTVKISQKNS
PNC inhibitor – High Content Assay for Compounds that inhibit the Assembly of the Perinucleolar Compartment; PC3M PTB-GFP, PNC prevalence imaging, 16 h; stronger effect = lower value; AID 2417, 2010; hit rate 3.1% among 140,000; activity change (PNC), negative = inhibition, % at 10 µM;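 active = readout at or below -70, meaning at least 70% loss of cells showing the perinucleolar compartment, a nuclear body marking cancer cells; inconclusive = readout between -30 and a set limit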;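 also: plate controls were DMSO wells for no effect and camptothecin positive control wells for full effect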
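Compounds are pinned in duplicate onto adhered PC3M cells stably expressing GFP-tagged PTB and incubated 16 h at 37 C. Cells are then fixed, nuclei stained with Hoechst, and PNC-positive cells counted.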
HPGD inh – qHTS Assay for Inhibitors of HPGD (15-Hydroxyprostaglandin Dehydrogenase). purified HPGD, NADH fluorescence kinetic, PGE2 substrate. Potency, µM, for the others: at the top dose activity change, negative = inhibition, most hits filed as inhibitors. hit rate 4.3% among 150,000; active = well fitted inhibition curve with a large enough effect, not every such curve was filed as active; inconclusive = small, poorly fitted or top-dose-only effect, or another doubt; inactive = no such curve, though single readings can be large or run the other way; also: potency is read from the fitted curve at half-maximal effect; % is scaled to controls: 0 for no effect and ±100 for the full control effect
Target sequence (P15428 whole entry, looked up): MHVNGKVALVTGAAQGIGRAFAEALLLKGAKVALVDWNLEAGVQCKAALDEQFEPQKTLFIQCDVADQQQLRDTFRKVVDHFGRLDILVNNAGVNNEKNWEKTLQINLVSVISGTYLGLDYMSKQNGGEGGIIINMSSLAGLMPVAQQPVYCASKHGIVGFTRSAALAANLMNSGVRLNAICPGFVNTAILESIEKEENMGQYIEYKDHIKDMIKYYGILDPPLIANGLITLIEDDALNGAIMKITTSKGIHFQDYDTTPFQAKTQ
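NADH formation kinetics: reaction with 30 uM PGE2 and 1 mM NAD+ (final), 20 nM enzyme, Tris-HCl pH 8 with Tween 20, after 15 min compound preincubation at room temperature. Fluorescence change, last versus first of five reads.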
HTT cytoprotect – qHTS Multiplex Assay to Identify Dual Action Probes in a Cell Model of Huntington: Cytoprotection (ATP). PC12 HTT-Q103 induced, cytoprotection, ATP luminescence, 40 h. Potency, µM (highest dose often 56.4 µM), for the others: cytoprotection (ATP increase), most hits filed as activators. hit rate 0.14% among 230,000. AID 1471, 2008; also: potency is read from the fitted curve at half-maximal effect; % of control where 0% means no effect; nearly all actives have a fitted effect of over 45% in size
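PC12 cells with ecdysone-inducible HTT exon 1 Q103-GFP, induced with 100 nM tebufenozide and co-treated with library compounds in a dose series (1536-well, 1500 cells/well). Cytoprotection read as ATP content by ATPlite luminescence.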
Starred values were filed as active, the others as inactive; u = inconclusive; x = not tested or not shown; ! = not confirmed by another sample; [ ] = dose if it differs, or a comment. Unless noted, calls follow the shape of the dose curve; as a rule, active = well fitted curve in the direction sought with a large enough effect; inconclusive = small, poorly fitted or top-dose-only effect, or another doubt; inactive = no such curve, though single readings can be large; an effect the other way counts as inactive or inconclusive.

SMILES	CBFb RUNX1 block	HttQ103 aggreg	ALDH1A1 inh	PNC inhibitor	HPGD inh	HTT cytoprotect
COc1ccc(C2=NOC(C(=O)N3CCCc4ccccc43)C2)cc1 (configuration not stated)	-12%	-3%	13µM*	-4	-9%	-23%
Cc1cc2c(=O)n(Cc3ccco3)c(SCC(=O)NCc3ccco3)nc2s1	-1%	11%	7.9µM*	-2	-18%	5%[10 µM]
COc1ccc(N=c2ssnc2Cl)cc1	-20%	9%	1.8µM*	5	2.8µM*	-4%[10 µM]
C/C(=N\Nc1ncc(Cl)cc1Cl)c1ccc(C#N)cc1	-7%	10%	9%	x	x	-24%
CCc1nnc(SCC(=O)NC2CCCC2)nc1CC	4%	-3%	12%	-24	16µM*	u
Cc1ccc(/C=C/C(=O)Nc2nccs2)o1	-3%	-2%	u	-18	25µM*	x
COc1ccc(-n2c(SCC(=O)NCC3CCCO3)nc3ccccc32)cc1 (configuration not stated)	-2%	u	u	5	10µM*	-23%[10 µM]
Cc1ccc(-c2c(C3C4C=CCC(C)C4C(=O)N3Cc3ccccc3)ccc3ccccc23)cc1 (configuration not stated)	-6%	x	x	x	x	x
O=c1cc(CSc2ccc(Cl)cc2)[nH]c2[nH]n(-c3ccccc3)c(=O)c12	u	-19%[9.22 µM]	x	x	x	-4%[10 µM]
N#C/C(=C\c1ccc(F)c(F)c1)C(=O)NC1CCCCC1	3%	-5%	11%	u	0%	13%[10 µM]
O=C(Nc1ccc(S(=O)(=O)N2CCCCC2)cc1)c1ccccc1Cl	6%	-15%	4%	30	0%	-4%
O=C(NC(=S)Nc1cc(S(=O)(=O)N2CCOCC2)ccc1O)c1ccco1	-8%	17%	25µM*	x	x	-1%[10 µM]
O=C(O)c1ccccc1-c1oc2cc(O)ccc2c(=O)c1Oc1ccccc1	-20%	x	20µM*	x	u	-54%
COc1ccc(NCC(=O)N/N=C/C=C\c2ccccc2)cc1	-4%	-3%	9.5µM*	u	-22%	1%[10 µM]
COc1c(N2CCNC(C)C2)c(F)cc2c(=O)c(C(=O)O)cn(C3CC3)c12 (configuration not stated)	u	27%	u	x	u	3.2µM*!
COc1cc(/C=C2\N=C3CCCCCN3C2=O)ccc1O	-2%	-9%	u	u	-28%	-11%
O=C(c1ccco1)N1CCN(C(=O)c2cc(-c3ccccn3)nc3ccccc23)CC1	0%	2%	3.5µM*	-10	-25%	-1%
O=C(c1cc(C(F)(F)F)cc(C(F)(F)F)c1)N1CCC2(CC1)CN(c1ccccc1)C2	x	x	-7%	x	-16%	-9%
Cc1ccccc1C(=O)Nc1nncs1	1%	-1%	10%	6	-9%	-6%
COc1ccc(COC(=O)N/N=C2/C[C@@H](O)[C@@H](O)[C@@H]3[C@H]4C(=O)N(c5ccc(F)cc5F)C(=O)[C@@H]4CC[C@H]23)cc1	10%[13.1 µM]	x	-3%[13.5 µM]	x	x	1%[10 µM]
Cc1ccccc1-c1nc(CS(=O)(=O)CC(=O)N2CCc3ccccc32)c(C)o1	-1%	20%	-5%	-3	-10%	21%[10 µM]
c1ccc(-n2cnc3ccccc32)cc1	10%	u	5%	x	x	-22%
Cc1ccc(-c2n[nH]c(=S)n2/N=C/C=C/c2ccccc2[N+](=O)[O-])cc1	-25%	u	5%	-3	2.8µM*	26%
CCOCCCNC(=O)c1ccccc1Br	5%	u	9%	-22	10µM*	-5%
CC1CC=CC2C1C(=O)N(Cc1ccccc1)C2c1ccc(F)c(/C=C/c2ccccc2)c1 (configuration not stated)	7%	x	x	x	x	x
SMILES	CBFb RUNX1 block	HttQ103 aggreg	ALDH1A1 inh	PNC inhibitor	HPGD inh	HTT cytoprotect
CCCn1c(C)cc(-c2csc(N)n2)c1C	-23%	14%[9.22 µM]	11µM*	-2	-25%	u
CC(CCN(C)C)OC(=O)c1ccc(C(C)c2ccccc2)o1 (configuration not stated)	0%	28%	40µM*	-107*	-6%	9%[10 µM]
COc1ccc(Cc2nc(-c3ccc(NC(=O)c4cccnc4)cc3)no2)cc1	5%	-18%	12%	-126*	-12%	-18%[1.9 µM]
O=c1c(-c2cccs2)nc2cncnc2n1-c1ccccc1	x	x	u	x	x	-23%
CN1CCN(C(=O)/C(=C/c2ccccc2)c2ccccc2)CC1	-3%	3%	0%	-1	13µM*	10%
Cc1cc(C(=S)N2CCOCC2)c(C)n1-c1ccc(Cl)cc1	-1%	13%	22µM*	7	28µM*	x
COc1cccc(NC(=O)Nc2nccc(C)n2)c1	2%	-29%	6%	x	x	-156%
O=C(c1cnccn1)N1CCC2(CCN(Cc3ccncc3)CC2)CC1	x	x	0%	x	-11%	10%
C[C@](O)(C(=O)Nc1ccc(S(=O)(=O)c2ccccc2)cc1)C(F)(F)F	16%[21.7 µM]	x	3%	x	-12%	u
Cc1ccc(S(=O)(=O)NC(=S)NC2CCCCC2)cc1	12%	10%	35µM*	x	x	7%[10 µM]
CN1C(=O)/C(=C/c2ccccc2OCc2cccc(F)c2)NC1=S	7%	-13%	-12%	28	4.5µM*	-9%[10 µM]
CCSc1nnc(NC(=O)CC)s1	1%	3%	4%	-13	-8%	4%
CSCCC(NS(=O)(=O)c1ccccc1F)C(=O)OCc1ccccc1Cl (configuration not stated)	3%	-12%	16µM*	1	-13%	13%[0.074 µM]
Cc1nc(C)c(-c2csc(Nc3cccnc3)n2)s1	-8%	7%	-9%	3	u	-35%[0.074 µM]
CCOC(=O)C1=C(N)OC(CCl)=C(C#N)C1c1ccsc1 (configuration not stated)	1%	1%	7.9µM*	-12	-6%	22%[0.074 µM]
C/C(=N\N=C(/N)c1nonc1N)c1ccc2c(c1)OCO2	-1%	10%[9.22 µM]	x	x	x	-6%[10 µM]

Source: PubChem
